Reference: PubChem BioAssay AID1626 (SRMLSC, 2009)
In all, about 220,000 compounds went through this assay and about 2,000 (0.91%) were called active. About 2% were inconclusive and are not listed. Cut-off read from the data, not from the text of the source: inconclusive = inhibition above about 80% without an active follow-up result; inactive = below that; test concentration not stated here. A selection follows. Entries with a potency or affinity are not part of this list.

Assay: M. tuberculosis H37Rv growth inhibitors, H37Rv strain (AID 1626);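 note: bacteria incubated seven days before Alamar blue readout; 0% = bacteria only wells and 100% = bacteria with antibiotic wells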
Conditions: active compounds read high, concentration not given here

SMILES	inhibition
Cc1cc(C(F)(F)F)nc(SCc2ccc(C(=O)O)o2)n1	-10.7% (inactive)
COc1ccc(Cn2c(=S)[nH]c3ccsc3c2=O)cc1	-1.7% (inactive)
O=c1[nH]cc(COCC(F)(F)C(F)(F)C(F)(F)F)c(=O)[nH]1	5.87% (inactive)
Cc1ccc(S(=O)(=O)N2CCC(C(=O)NNC(=O)c3ccccc3)CC2)cc1	0.71% (inactive)
C/C(=N\NC(=O)c1cc(-c2ccncc2)nc2ccccc12)c1ccc(OC(F)F)cc1	0.28% (inactive)
C#CCNC(=O)C1=C[C@H](c2ccc3c(c2)OCO3)C[C@H](OCCCCO)O1	-6.12% (inactive)
COc1ccc(NC(=O)COC(=O)c2c3c(nc4ccccc24)CCCC3)cc1	-13.1% (inactive)
CCc1cccc(C)c1NC(=O)COC(=O)c1c2c(nc3ccccc13)/C(=C\c1cccs1)CCC2	1.95% (inactive)
CC(C)CNC(=O)COC(=O)c1c2c(nc3ccccc13)/C(=C/c1cccs1)CC2	32.2% (inactive)
CCCCNC(=O)COC(=O)c1c2c(nc3ccccc13)/C(=C/c1cccs1)CC2	36.5% (inactive)
COc1ccc(-c2[nH]ncc2CN2CCC(N3CCSCC3)CC2)cc1F	-4.08% (inactive)
CCOC(=O)C(/C=C(\C#N)C(=O)OCC)=C(/N)N1CCN(c2ccccc2)CC1	-0.44% (inactive)
CCOC(=O)C(/C=C(\C#N)C(=O)OCC)=C(/N)N1CCN(c2ccc(OC)cc2)CC1	6.53% (inactive)
COc1ccc(C(=O)Nc2ccc(Cl)cn2)cc1Cl	12.4% (inactive)
COC(=O)c1cc(NC(=O)CSc2nc(C)cc(=O)[nH]2)cc(C(=O)OC)c1	-18.1% (inactive)
Cc1ccc(N/C(N)=N/c2nc(C)cc(C)n2)cc1	-3.3% (inactive)
CC(=O)Nc1ccc(N/C(N)=N/c2nc(C)cc(C)n2)cc1	4.6% (inactive)
Cn1ccnc1Sc1ccc(/C=N/NC(=O)c2ccccc2[N+](=O)[O-])cc1[N+](=O)[O-]	-13.1% (inactive)
NC(=O)CSc1nnc(COc2ccccc2)n1CCc1ccccc1	-4.55% (inactive)
Cc1ccc(CNC(=O)C23CN(Cc4ccccc4)CC2C(c2ccc([N+](=O)[O-])cc2)=NO3)cc1 (stereo not drawn)	7.16% (inactive)
CCc1c(C)c(C#N)c2nc3ccccc3n2c1N(C)C	-1.31% (inactive)
CCCCCc1c(C)c(C#N)c2nc3ccccc3n2c1-n1ccnc1C	-1.65% (inactive)
Cc1c(Cc2ccccc2)c(NCCN(C)C)n2c(nc3ccccc32)c1C#N	-1.57% (inactive)
Cc1cc(NCCCO)n2c(nc3ccccc32)c1C#N	1.01% (inactive)

SMILES	inhibition
COC(=O)c1cc(C(=O)OC)cc(N2C(=O)CN=C2Nc2nc(C)cc(C)n2)c1	-5.98% (inactive)
Cc1cc(C)c(NC(=O)c2c[nH]c(=S)n2-c2ccc(F)cc2)c(C)c1	-1.12% (inactive)
COc1ccc(-c2nc(C#N)c(NCCN(C)C)o2)cc1	-2.85% (inactive)
COc1cccc(-c2csc(N3CCN(C(=O)Nc4ccc(Cl)cc4)CC3)n2)c1	80% (inactive)
COc1cccc(-c2csc(N3CCN(C(=O)Nc4ccc(F)cc4)CC3)n2)c1	20.3% (inactive)
COc1cccc(-c2csc(N3CCN(C(=O)Nc4ccccc4OC)CC3)n2)c1	0.17% (inactive)
COc1cccc(NC(=O)N2CCN(c3nc(-c4cccc(OC)c4)cs3)CC2)c1	79.8% (inactive)
CCOP(=O)(OCC)C1(O)C(=O)Nc2ccc(Br)cc21 (stereo not drawn)	0.14% (inactive)
CCC1(C)Cc2c(sc3nnn(CC(=O)Nc4ccccc4)c(=O)c23)CO1 (stereo not drawn)	-3.81% (inactive)
CCOc1ccc(NC(=O)C(CC(=O)O)Cc2ccccc2)cc1 (stereo not drawn)	-4.45% (inactive)
COc1ccccc1-c1nc(-c2cccc(C)c2)no1	9.74% (inactive)
O=c1oc2ccccc2cc1-c1nc(-c2ccccc2)no1	23.2% (inactive)
O=c1oc2ccccc2cc1-c1ccc(O)cc1	30.4% (inactive)
Cc1ccc(-c2csc(Cc3nc(-c4cc5ccccc5oc4=O)cs3)n2)cc1	-1.52% (inactive)
O=c1oc2ccccc2cc1-c1ccccc1	-5.07% (inactive)
Cc1cccc(-c2noc(-c3ccoc3C)n2)c1	8.21% (inactive)
COC(=O)c1sc(SC)c(S(=O)(=O)C(C)C)c1N/N=C(\C#N)C(=O)c1ccccc1	-10.6% (inactive)
COc1ccc(Cn2cc3c(-c4ccc(F)cc4)nnc-3c3cc(OC)c(OC)cc32)cc1	64.8% (inactive)
CCOCC(=O)Nc1cc(Cl)ccc1C	-11.6% (inactive)
On1c(-c2ccccc2Cl)nc2ccccc21	12.4% (inactive)
COc1ccc(CNC(=O)CC2C(=O)NCCN2CC(C)(C)C)c(OC)c1 (stereo not drawn)	-2.94% (inactive)
Cc1ccccc1OC(C)C(=O)NCc1cccnc1 (stereo not drawn)	1.38% (inactive)
CCOC(=O)C1=C(CSCC(=O)OC)NC(=O)NC1c1cc(C)ccc1C (stereo not drawn)	0.6% (inactive)
Cc1cc(C)nc(NC(=O)/C=C/c2ccccc2Cl)c1	9.12% (inactive)

SMILES	inhibition
Cc1cc(C)nc(NC(=O)/C=C/c2ccccc2Cl)n1	-5.04% (inactive)
O=C(Cn1nc(-c2ccccc2)nc1-c1ccccc1)N1CCOCC1	-4.2% (inactive)
COC(=O)[C@@]1(Cc2ccc(F)cc2)[C@H]2c3cc(C(=O)N(C)C)n(Cc4ccccn4)c3C[C@H]2CN1C(=O)c1ccccc1	8.03% (inactive)
OC(COc1ccc2ccccc2c1)Cn1ccnc1 (stereo not drawn)	51.7% (inactive)
O=C(CSCC(=O)N1CCN(c2ccccc2)CC1)Nc1nc(-c2ccc(Cl)s2)cs1	8.45% (inactive)
CCOC(=O)N1CCN(C(=O)CSCC(=O)Nc2nc(-c3ccc(Cl)s3)cs2)CC1	16.6% (inactive)
CCOc1ccc(OCC(O)CNC2CCN(Cc3ccccc3)CC2)cc1 (stereo not drawn)	1.56% (inactive)
OC(CNC1CCCC1)COc1ccc(-c2ccccc2)cc1 (stereo not drawn)	10.9% (inactive)
O=C(OCc1ccc(C(=O)c2ccccc2)cc1)c1cccc(-c2nnc(-c3ccccc3)o2)c1	20.2% (inactive)
O=c1oc(-c2ccccc2NS(=O)(=O)c2ccc3ccccc3c2)nc2ccccc12	7.84% (inactive)
O=C(c1cc(-c2ccncc2)nc2ccc(Cl)cc12)N1CCN(Cc2ccc3c(c2)OCO3)CC1	0.94% (inactive)
CCOc1ccc(NC(=O)Cn2nnc3c(cnn3-c3ccc(F)cc3)c2=O)cc1	3.8% (inactive)
C/C(Cc1ccccc1)=N/NC(=O)CNC(=O)C(c1ccccc1)c1ccccc1	-1.53% (inactive)
CCc1ccc(C2c3[nH]c4ccccc4c3CCN2C(=O)c2cc[n+]([O-])cc2)cc1 (stereo not drawn)	7.89% (inactive)
CCc1ccc(C2c3[nH]c4ccccc4c3CCN2C(=O)c2ccc(=O)n(C)n2)cc1 (stereo not drawn)	37.1% (inactive)
CCNC(=O)N1CCN(C(=O)NCC)CC1	-2.46% (inactive)
Cc1cc(/C=N/n2cnnc2)c(C)n1-c1ccc(Cl)cc1Cl	12.1% (inactive)
Cc1cc(/C=N/n2cnnc2)c(C)n1-c1ccc(Cl)cc1	8.9% (inactive)
CC(=O)Oc1ccc(C(=O)Nc2cc(NC(=O)c3ccc(OC(C)=O)cc3)cc(C(=O)NC(C)(C)C)c2)cc1	-1.93% (inactive)
CCN1CCC(O)(c2ccccc2)C(C(=O)c2ccccc2)C1 (stereo not drawn)	50.9% (inactive)
CCCCN1CCC(O)(c2ccccc2)C(C(=O)c2ccccc2)C1 (stereo not drawn)	5.96% (inactive)
O=S(=O)(N1CCOCC1)N1CCN(c2ccc(F)cc2)CC1	-7.1% (inactive)
Nc1c(C(=O)OCC(=O)NCc2ccccc2)[nH]c(=O)[nH]c1=O	-4.41% (inactive)
Cc1[nH]c(=O)[nH]c(=O)c1/C=C/C(=O)O	-8.34% (inactive)

SMILES	inhibition
CCOc1ccc2nc(SCC(=O)N(C)C)[nH]c2c1	-11.1% (inactive)
CO/N=C(/CS(=O)Cc1ccc(Cl)cc1)c1ccc(Cl)cc1 (stereo not drawn)	1.17% (inactive)
COC(=O)COc1ccc(S(=O)(=O)NCCC2=CCCCC2)cc1	25.1% (inactive)
CCCNS(=O)(=O)c1ccc(OCC(=O)NCCC2=CCCCC2)cc1	13.8% (inactive)
Cc1cccc(C)c1NC(=O)CNC(=O)CCC(=O)c1cccs1	-5.43% (inactive)
CC(C)c1ccc(NC(=O)c2csnn2)cc1	-0.83% (inactive)
Cc1ccc(NC(=O)c2snc3ccc(Cl)cc23)cc1C	6.9% (inactive)
Cc1ccc(-c2nc3ccccc3n3nnnc23)cc1	4.17% (inactive)
Cc1ccc2nc(N3CCN(c4cccc(C)c4C)CC3)c3nnnn3c2c1	-7.81% (inactive)
CC(C)CNC(=O)CN1C(=O)NC(Cc2c[nH]c3ccccc23)C1=O (stereo not drawn)	-13.9% (inactive)
O=C(NCC1CCN(S(=O)(=O)c2ccccc2)CC1)Nc1ccccc1	10.3% (inactive)
O=C(N/N=C/c1cccc(O)c1)c1ccccc1O	-7.64% (inactive)
Cc1ccc(Cn2ccc(=O)c(Cc3c(Cl)cccc3Cl)c2C)cc1	0.62% (inactive)
Cc1ccc(Cn2ccc(=O)c(OCc3ccccc3)c2C)cc1	1.78% (inactive)
CC(C)=Nc1ccccc1C1COC(=O)C1=N (stereo not drawn)	-1% (inactive)
COc1ccccc1NC(=O)O/N=C(\N)c1ccccc1	11.1% (inactive)
Cc1nc(CC(=O)c2ccc(O)c(C)c2O)cs1	7.54% (inactive)
Cc1nnc(SCC(=O)N2CCC(c3noc4ccc(F)cc34)CC2)s1	-0.75% (inactive)
O=C(CSc1ccc2ccccc2n1)N1CCC(c2noc3ccc(F)cc23)CC1	-2.15% (inactive)
COC(=O)C[C@H]1c2cc(C(F)(F)F)ccc2S(=O)(=O)N1C1CCCC1	-3.21% (inactive)
O=C(Cc1ccc(Br)cc1)Nc1ccc(Cl)cc1	-2.03% (inactive)
